Results: PubChem BioAssay (NCATS)
Inconclusive results are not listed. Activity calls are given as the source filed them. Unless noted, the call rests on the fitted dose curve; in most records, active means well fitted curve in the direction sought with a large enough effect; inconclusive means small, poorly fitted or top-dose-only effect, or another doubt; inactive means no such curve, though single readings can be large; an effect the other way counts as inactive or inconclusive.

Legend:
[1] = Cell Viability - Jurkat (AID 426;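 active means dose-dependent loss of cell ATP signal giving a full or clear fitted curve, ranked by lower potency value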; further: potency means the concentration at half of the fitted maximal effect); details: qHTS
Method in brief: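 Jurkat (clone E6-1, human T-cell leukemia) cells, 5000/well in complete medium, were exposed to compound for 40 hr at 37 °C. Viability was read as intracellular ATP by CellTiter-Glo luminescence; AC50 came from Hill fits of concentration-response data.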

[2] = Cell Viability - Hek293 (AID 427;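 active means compounds whose dose-response curve shows a full or clear partial loss of cell viability, called from curve shape rather than a numeric limit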;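 further: potency means the concentration at half of the fitted maximal effect; cells exposed to compound for 40 hours at 37 °C before reading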); details: qHTS
Method in brief: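 AC50 values derive from Hill-modelled concentration-response of ATP-based luminescence, normalized between DMSO-only and 100 uM tamoxifen controls. Cells were exposed in complete culture medium for 40 hr at 37 °C before detection.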

[3] = Cell Viability - HepG2 (AID 433; calls by dose curve;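 further: potency means the concentration at half of the fitted maximal effect; potency for ATP loss meaning cytotoxicity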); details: qHTS
Method in brief: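 In this qHTS format, a 40 h, 37 °C compound incubation of HepG2 cells in complete medium precedes a 20 min CellTiter-Glo step at room temperature. Tamoxifen and doxorubicin serve as positive controls; Hill-equation fits yield AC50.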

[4] = Cell Viability - MRC5 (AID 434; calls by dose curve;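 further: potency means the concentration at half of the fitted maximal effect; potency reflects cytotoxicity seen as loss of intracellular ATP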); details: MRC5 lung fibroblast viability, qHTS
Method in brief: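 qHTS cytotoxicity in human lung fibroblast MRC5 cells; 40 hr treatment, 37 °C; cellular ATP by luciferase luminescence; DMSO = 0%, 100 uM tamoxifen = 100% inhibition; Hill-fit AC50.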

[5] = Cell Viability - SK-N-SH (AID 435; calls by dose curve;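 further: potency means the concentration at half of the fitted maximal effect; compound exposure lasted 40 h at 37 °C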); details: SK-N-SH neuroblastoma cell viability qHTS
Method in brief: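 Human neuroblastoma line, 40 h exposure at 37 °C, ATP quantified via luciferase luminescence; DMSO and 100 uM tamoxifen define 0 and 100% inhibition for AC50 fitting.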

[6] = target: Mitogen-activated protein kinase 10 (Mus musculus) (UniProt Q61831); assay: JNK3 AlphaScreen Assay (AID 530; active means well fitted curve in either direction with a large enough effect, not every such curve was filed as active;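 further: kinase came from lysate of stimulated human HepG2 cells; signal reports phosphorylation of biotinylated GST-cJun 1-79 at Ser73 with 10 µM ATP; on the % scale 0 is the no-effect control and ±100 the full control effect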)
Method in brief: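 Room-temperature AlphaScreen kinase assay; pre-activated HepG2 lysate as JNK3 source, biotin-GST-cJun(1-79) substrate, 10 uM ATP, compound 15 min preincubation.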

[7] = Cell Viability - N2a (AID 540); details: N2a mouse neuroblastoma cell viability; at 92.2 µM (top of the series);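 further: plate controls were DMSO alone for no effect and tamoxifen control for full effect; nearly all actives have a fitted effect of over 45% in size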
Method in brief: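 Mouse neuroblastoma N2a cells (1500/well) were preincubated 5 hr at 37 °C, then exposed to compounds for 40 hr at 37 °C in complete medium. Viability was read as intracellular ATP by CellTiter-Glo luminescence; AC50 from Hill fits.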

[8] = Cell Viability - HUV-EC-C (AID 542); further: on the % scale 0 is the no-effect control and ±100 the full control effect; nearly all actives have a fitted effect of over 35% in size
Method in brief: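 HUV-EC-C normal human vascular endothelial cells, 1000 cells/well, pre-incubated 5 hr at 37 °C, then exposed to compounds for 40 hr at 37 °C in complete medium. Viability measured as intracellular ATP by CellTiter-Glo luminescence; AC50 from Hill fits.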

[9] = Cell Viability - H-4-II-E (AID 543); further: on the % scale 0 is the no-effect control and ±100 the full control effect; nearly all actives have a fitted effect of over 35% in size
Method in brief: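 Rat hepatoma H-4-II-E cells (1500/well) were plated, incubated 5 hr at 37 °C, then exposed to compounds for 40 hr at 37 °C. Cellular ATP was read by CellTiter-Glo luminescence; AC50 came from Hill-equation fits of concentration-response data.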

[10] = Cell Viability - SH-SY5Y (AID 544); details: SH-SY5Y neuroblastoma cell viability; viability change, negative = cytotoxic: at 92.2 µM (top of the series); further: nearly all actives have a fitted effect of over 55% in size
Method in brief: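 Human neuroblastoma SH-SY5Y cells (1500/well) in complete medium were exposed to compounds for 40 hr at 37 °C; intracellular ATP was then quantified by CellTiter-Glo luminescence after 20 min at room temperature. AC50 came from Hill-equation concentration-response fits.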

[11] = Cell Viability - Renal Proximal Tubule (AID 545); details: renal proximal tubule cells viability; at 91.7 µM (top of the series), primary cells of rat origin unless noted; further: nearly all actives have a fitted effect of over 40% in size
Method in brief: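 In this qHTS format, normal rat kidney-derived proximal tubule cells in complete culture medium receive compound titrations, then sit 40 hours at 37 °C before luciferase-based ATP quantitation; potency is reported as AC50 from concentration-response curves.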

[12] = Cell Viability - Mesenchymal (AID 546);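 further: cells exposed to compound for 40 hours before reading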
Method in brief: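 AC50 values reflect the drop in intracellular ATP in a human kidney mesenchymal line derived from normal glomeruli. Treatment lasts 40 hr at 37 °C in complete medium, and the signal comes from CellTiter-Glo luminescence.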

[13] = Cellular Toxicity (caspase-3) HepG2 (AID 654);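 further: cells exposed to compound for 16 hours before reading; 0% = DMSO alone and 100% = caspase signal from 100 µM tamoxifen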
Method in brief: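 HepG2 cells (1500/well) in complete medium were treated with compounds for 16 hr at 37 °C. Caspase-3/7 activity was then read as luminescence from peptide-aminoluciferin cleavage. AC50 came from Hill fits, normalized to DMSO and 100 uM tamoxifen.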

[14] = Cellular Toxicity (caspase-3) Jurkat (AID 655); details: Jurkat caspase-3 activation, luminescence, DMSO = 0%, tamoxifen = 100%; at 92.2 µM (top of the series);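 further: cells exposed to compound for 16 h at 37 °C before reading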
Method in brief: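 qHTS in human Jurkat T-cell leukemia line: 16 hr compound treatment at 37 °C, caspase-3/7 activity measured by Caspase-Glo luminescence. AC50 derived from Hill equation.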

[15] = Cellular Toxicity (caspase-3) HUV-EC-C (AID 656)
Method in brief: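 Concentration-dependent caspase 3/7 induction was assessed in HUV-EC-C cells exposed for 16 hours. Data scaled between DMSO and tamoxifen (100 uM) controls.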

[16] = Cellular Toxicity (caspase-3) SHSY5Y (AID 657)
Method in brief: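 Readout: caspase-cleaved peptide-aminoluciferin substrate driving luciferase light in SH-SY5Y neuroblastoma cells after 16 h treatment. Response normalized to DMSO and 10 uM staurosporine controls.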

[17] = Cellular Toxicity (caspase-3) BJ (AID 658)
Method in brief: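 Readout: Caspase-Glo 3/7 luminescence increase in BJ cells after 16 hr treatment at 37 °C. Staurosporine and tamoxifen served as positive controls; AC50 values came from Hill modelling of data normalized to DMSO and 10 uM staurosporine.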

[18] = Cellular Toxicity (caspase-3) MRC-5 (AID 659)
Method in brief: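 Concentration-dependent caspase 3/7 activation is measured in human normal lung fibroblasts (MRC-5) following 16-hour treatment. AC50 values come from standard Hill-equation modeling of luminescence normalized to DMSO and 10 uM staurosporine.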

[19] = Cellular Toxicity (caspase-3) Mesangial (AID 660);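 further: cells exposed to compound for 16 h before the caspase read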
Method in brief: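 Human renal glomerular mesangial cells (1000/well) were treated with compounds for 16 h at 37 °C in complete medium, then caspase 3/7 activity was read by Caspase-Glo luminescence. Data were normalized to DMSO and 100 uM tamoxifen; AC50 from Hill fits.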

[20] = Cellular Toxicity (caspase-3) SK-N-SH (AID 661)
Method in brief: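 SK-N-SH human neuroblastoma cells (1500/well) were treated with compounds for 16 hr at 37 °C in complete medium; caspase 3/7 activity was read by Caspase-Glo luminescence. AC50 came from Hill fits of data normalized to DMSO and 10 uM staurosporine.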

[21] = Cellular Toxicity (caspase-3) H-4-II-E (AID 663);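 further: cells exposed to compound for 16 hr before readout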
Method in brief: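 Apoptosis induction is scored as increased luminescence from caspase 3/7 substrate cleavage in rat hepatoma H-4-II-E cells exposed to compound for 16 hr. Activity is scaled between DMSO and 100 uM tamoxifen.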

[22] = Cellular Toxicity (caspase-3) Hek293 (AID 664);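 further: cells exposed to compound for 16 h at 37 °C before readout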
Method in brief: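 HEK293 cells were exposed to compounds in complete medium for 16 hr at 37 °C, then caspase-3/7 activity was read by Caspase-Glo 3/7 luminescence after 20 min at room temperature. Data normalized to DMSO and 100 uM tamoxifen; AC50 from Hill fits.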

[23] = Cellular Toxicity (caspase-3) N2a (AID 665); details: N2a cells, luminescence, normalized: DMSO 0%, 10 µM staurosporine 100%; at 92.2 µM (top of the series);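 further: compound exposure lasted 16 h at 37 °C before readout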
Method in brief: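 Mouse N2a neuroblastoma cells (1500/well) were treated with compounds for 16 h at 37 °C, then caspase-3/7 activity was read by Caspase-Glo luminescence after 1 h at room temperature. Data were normalized to DMSO and 10 uM staurosporine; AC50 from Hill fits.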

COC1=CC(=O)OC(CCc2ccccc2)C1 (stereo not drawn)
inactive: Potency [1] > 92 µM | Potency [2] > 92 µM | Potency [3] > 92 µM | Potency [4] > 92 µM | Potency [5] > 92 µM | outcome [6] | activity change, negative = cytotoxicity [7] -9.01% | Potency [8] | Potency [9] | Potency [10] | activity change, negative = cytotoxicity [11] -1.23% | outcome [12] | outcome [13] | caspase-3 activation [14] 0.972% | outcome [15] | outcome [16] | outcome [17] | outcome [18] | outcome [19] | outcome [20] | outcome [21] | outcome [22] | caspase-3 activation [23] -5.42%
